Data from PubChem BioAssay.
Active and inactive are the calls of the source.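 The calls were made as follows, unless noted: active = inhibition above 20% together with a positive visual image hit; inconclusive = visual image hit but inhibition not above 20%; inactive = no visual image hit.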

Tests used:
[1] = inhibitors of TNFa-induced NFkB p65 translocation, primary screen, imaging, HUVEC, MLSMR starter and 10KST1 sets (AID 438); conditions: HUVEC TNFa-induced p65 nuclear translocation; cell count: measured here: nuclei count (cytotoxicity indicator), at 2.08 µM; inhibition: at 2 µM, stronger effect = higher value, 0% TNFa-plus-vehicle, 100% no-TNFa wells;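 also: compound added about 3h40 before a 20 min TNFalpha stimulation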;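 as to inhibition: signal is the nuclear over cytoplasmic p65 intensity ratio per well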
[2] = inhibitors of mutant huntingtin aggregation, primary screen, imaging, exon1htt(103Q)mCFP cells, high-content imaging (AID 483;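 active = visual image review flags a hit and inhibition of aggregation exceeds 20%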;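 also: compound exposure lasted 3 days before fixation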;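 as to nuclei count: percent of the per-plate median nuclei count of sample wells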); conditions: exon1htt(103Q)mCFP cell line, aggregate imaging, at 2 µM; inhibition of aggregation: stronger effect = higher value; nuclei count: measured here: cell count, toxicity
[3] = inhibitors of E-selectin induction by TNFa, primary screen, imaging, HUVEC, immunofluorescence, MLSMR starter and 10KST1 sets (AID 487;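 active = visually confirmed hit in the image check and inhibition above 20%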;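 as to inhibition: signal is fraction of cell area covered by stained E-selectin grains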;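 as to nuclei count: 100% = median nuclei count of all wells on the same plate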); conditions: HUVEC TNFalpha-induced E-selectin immunofluorescence imaging, at 2 µM; inhibition: stronger effect = higher value; nuclei count: measured here: cell number, toxicity
[4] = DUSP6 inhibitors restoring Erk phosphorylation by chemical complementation, primary imaging in DUSP6-transfected HeLa (AID 609;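 active = compounds giving at least 50% inhibition in the cell-based MKP-3 phosphatase rescue imaging test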;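 as to inhibition: phospho-Erk level distribution per well compared with pooled transfected vehicle control wells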); conditions: HeLa MKP-3 transfected, phospho-Erk imaging KS statistic, at 10 µM, cells stimulated with TPA for 15 min
[5] = biological target: Dual specificity protein phosphatase 6 (Homo sapiens) (UniProt Q16828); assay: as above; conditions: HeLa MKP-3 transfected, phospho-Erk imaging KS statistic; at 10 µM; stronger effect = higher value; cells stimulated with TPA for 15 min
Sequence of Dual specificity protein phosphatase 6 (Homo sapiens) (Q16828 whole entry, looked up): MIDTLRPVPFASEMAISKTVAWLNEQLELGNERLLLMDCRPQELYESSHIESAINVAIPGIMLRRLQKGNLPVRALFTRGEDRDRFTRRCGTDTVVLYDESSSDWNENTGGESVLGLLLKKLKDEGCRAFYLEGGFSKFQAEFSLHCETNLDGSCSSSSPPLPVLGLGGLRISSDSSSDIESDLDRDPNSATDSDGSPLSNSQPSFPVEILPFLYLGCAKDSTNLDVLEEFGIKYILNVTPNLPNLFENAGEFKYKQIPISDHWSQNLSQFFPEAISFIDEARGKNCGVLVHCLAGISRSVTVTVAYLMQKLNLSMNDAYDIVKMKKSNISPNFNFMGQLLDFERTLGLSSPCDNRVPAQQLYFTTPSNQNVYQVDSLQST

[6] = biological target: Voltage-gated potassium channel subunit beta-2 (Rattus norvegicus) (UniProt P62483); assay: KvBeta enzyme negative modulators, primary screen, biochemical, NADPH fluorescence (AID 622;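 active = fluorescence slope higher than the sample average by over 3 SD, cut at about -0.22 in these data, passing the limit was not always enough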;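 also: slope of raw intensity against log time taken from 70 to 1610 s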); conditions: recombinant KvBeta, 4-cyanobenzaldehyde reduction, at 10 µM, stronger effect = higher value
Sequence of Voltage-gated potassium channel subunit beta-2 (Rattus norvegicus) (P62483 whole entry, looked up): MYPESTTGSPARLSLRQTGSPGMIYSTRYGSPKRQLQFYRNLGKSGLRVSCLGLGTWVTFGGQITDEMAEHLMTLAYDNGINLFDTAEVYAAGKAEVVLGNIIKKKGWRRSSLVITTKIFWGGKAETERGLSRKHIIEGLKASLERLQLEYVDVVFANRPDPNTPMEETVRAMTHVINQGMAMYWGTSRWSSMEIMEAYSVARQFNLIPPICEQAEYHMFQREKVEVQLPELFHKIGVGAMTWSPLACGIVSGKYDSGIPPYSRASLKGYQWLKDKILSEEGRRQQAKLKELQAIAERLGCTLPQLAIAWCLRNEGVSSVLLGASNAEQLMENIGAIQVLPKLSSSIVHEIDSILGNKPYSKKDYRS

[7] = biological target: Voltage-gated potassium channel subunit beta-2 (Rattus norvegicus) (UniProt P62483); assay: KvBeta positive modulators, primary screen, biochemical, NADPH fluorescence (AID 623;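 active = NADPH fluorescence slope more negative than the mean of all samples by about 3 SD, 99.7% confidence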;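 also: fluorescence intensity change per second fitted from 20 to 320 s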); conditions: Recombinant KvBeta, NADPH fluorescence decrease slope, 10 min; at 10 µM; stronger effect = lower value
[8] = biological target: Alpha-2C adrenergic receptor (Homo sapiens) (UniProt P18825); assay: modulators of alpha2C/GIRK thallium flux, primary screen, cell-based, HEK293 alpha2C/GIRK1/2 (AID 624;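 active = fluorescence slope after compound addition differing from the mean of all screened samples at 99.7% confidence, in either direction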;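 also: slope of fluorescence ratio to pre-addition baseline per second over 15 to 24 s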); conditions: thallium flux BTC fluorescence, at 10 µM, actives lie on both sides
Sequence of Alpha-2C adrenergic receptor (Homo sapiens) (P18825 whole entry, looked up): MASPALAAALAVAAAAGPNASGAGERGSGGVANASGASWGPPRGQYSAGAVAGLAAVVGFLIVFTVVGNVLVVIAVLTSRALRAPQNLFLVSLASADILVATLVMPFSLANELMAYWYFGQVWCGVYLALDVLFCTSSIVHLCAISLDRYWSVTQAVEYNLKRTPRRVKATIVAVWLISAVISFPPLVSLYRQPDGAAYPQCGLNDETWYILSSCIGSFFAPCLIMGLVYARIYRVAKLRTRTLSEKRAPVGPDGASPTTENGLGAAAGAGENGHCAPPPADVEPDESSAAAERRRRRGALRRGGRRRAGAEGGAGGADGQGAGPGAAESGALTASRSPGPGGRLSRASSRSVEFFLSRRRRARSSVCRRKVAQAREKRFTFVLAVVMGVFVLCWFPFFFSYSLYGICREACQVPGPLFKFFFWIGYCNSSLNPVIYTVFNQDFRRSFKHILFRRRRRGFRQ

[9] = inhibitors of larval lipid processing in zebrafish, primary screen, whole organism, PED6 fluorescence, gall bladder and intestine (AID 686;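 active = a full or partial loss of lipid-probe fluorescence in the fish gall bladder, intestine or both, judged by eye; inactive = no fluorescence loss, or compound toxic to the fish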;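 also: larvae 5 to 7 days old with five fish per well; signal comes from phospholipase A2 cleavage of quenched PED6 carried via bile; overnight exposure to compound and PED6 before scoring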); conditions: Zebrafish larvae PED6 lipid processing, fluorescence scoring; screened at 20 µM (by protocol)
[10] = inhibitors of Chlamydomonas gravitaxis, primary screen, whole organism, Chlamydomonas reinhardtii, WT vs cilia-less mutant, absorbance, 96-well (AID 463189;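 active = inhibition at or above 50% relative to wild type and mutant plate controls; inactive = inhibition below 50%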;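 also: 0% = wild type cc124 cells in DMSO and 100% = ciliumless bld1 mutant cells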); conditions: OD600 absorbance, 2 days, at 10 µM, stronger effect = higher value
[11] = inhibitors of Sendai virus-induced IRF3 signaling, primary screen, TLR/RLR signaling modifier project, cell-based, Sendai virus stimulus, luciferase, 10K MLSCN set (AID 602276;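 active = inhibition at or above 50% at 10 µM; inactive = inhibition below 50%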;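 also: firefly luciferase from ISG56 promoter only with Renilla not read in this screen; 0% = Sendai virus plus DMSO and 100% = medium plus DMSO without virus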); conditions: HEK293 RL24 IRF3 luciferase reporter, at 10 µM, stronger effect = higher value
[12] = inhibitors of poly I:C-induced TLR3 signaling, primary screen, cell-based, poly I:C stimulus, luciferase, 10K MLSCN set (AID 602277;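 active = inhibition of the reporter signal at or above 50%; inactive = inhibition below 50%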); conditions: HEK293-TLR3 RL24 IRF3 luciferase reporter, at 10 µM, stronger effect = higher value
[13] = biological target: Muscarinic acetylcholine receptor M4 (Homo sapiens) (UniProt P08173); assay: compounds altering M4/GIRK thallium flux, either direction, primary screen, M4 allosteric agonist project, cell-based, HEK293 M4/GIRK, BTC-AM (AID 625;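 active = fluorescence slope after compound addition differing from the mean of all tested samples at 99.7% confidence, mostly higher but some lower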;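 also: thallium influx through GIRK channels coupled to M4 in HEK293 cells with BTC-AM dye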); conditions: at 10 µM, actives lie on both sides
Sequence of Muscarinic acetylcholine receptor M4 (Homo sapiens) (P08173 whole entry, looked up): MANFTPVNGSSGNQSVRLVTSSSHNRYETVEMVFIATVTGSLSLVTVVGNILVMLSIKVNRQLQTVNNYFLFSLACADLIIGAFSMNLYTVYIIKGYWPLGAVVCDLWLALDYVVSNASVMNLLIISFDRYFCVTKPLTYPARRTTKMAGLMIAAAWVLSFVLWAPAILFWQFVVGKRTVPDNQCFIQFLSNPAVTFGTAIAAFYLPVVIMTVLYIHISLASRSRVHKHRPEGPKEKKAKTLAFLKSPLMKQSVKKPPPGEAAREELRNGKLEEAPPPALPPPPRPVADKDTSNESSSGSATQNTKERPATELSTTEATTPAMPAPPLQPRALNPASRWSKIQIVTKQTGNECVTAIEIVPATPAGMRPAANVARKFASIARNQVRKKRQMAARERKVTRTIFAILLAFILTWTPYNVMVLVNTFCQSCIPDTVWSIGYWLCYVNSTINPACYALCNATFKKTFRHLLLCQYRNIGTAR

[14] = measured here: cell density z-score
[15] = measured here: nuclear c-Myc green intensity z-score
[16] = measured here: nuclear pErk red intensity z-score, stronger effect = higher value

SMILES | cell count [1] | inhibition [1] | nuclei count [2] | inhibition [3] | nuclei count [3] | z-score [4, 14] | z-score [4, 15] | z-score [4, 16] | inhibition [5] | fluorescence slope [6] | NADPH fluorescence slope [7] | slope [8] | outcome [9] | inhibition [10] | inhibition [11] | inhibition [12] | inhibition of aggregation [2] | fluorescence slope [13]
Cn1c(Cl)cnc1C1CC(=O)c2cc(Cl)ccc2O1 (centres undefined) | 637 | -11.8% (inactive) | 0.8% | -161% (inactive) | 112% | -0.672 | -0.603 | -2.4 | 15.9% (inactive) | -0.562 (inactive) | -8.8e-06 (inactive) | 0.00554 (inactive) | inactive | -12.2% (inactive) | 16.5% (inactive) | 35% (inactive) | – | –
Nc1ccc(S(=O)(=O)Nc2ncccn2)cc1 | 603 | -1.5% (inactive) | 87.5% | -68.8% (inactive) | 130% | 1.12 | -1.89 | 1.02 | 5.79% (inactive) | -0.5 (inactive) | -6.3e-05 (inactive) | 0.00507 (inactive) | inactive | -12.2% (inactive) | 15.1% (inactive) | – | -4.1% (inactive) | –
CC[C@H](C)C(=O)O[C@H]1C[C@@H](C)C=C2C=C[C@H](C)[C@H](CC[C@@H]3C[C@@H](O)CC(=O)O3)[C@H]21 | 724 | -11.9% (inactive) | 105% | -93.9% (inactive) | 122% | 0.18 | -1.59 | -0.22 | 21.2% (inactive) | – | – | 0.00586 (inactive) | inactive | 14.3% (inactive) | -4.78% (inactive) | 49.1% (inactive) | 0.4% (inactive) | –
O=C(NC1CCS(=O)(=O)C1)c1c(NC(=O)C2COc3ccccc3O2)sc2c1CCCC2 (centres undefined) | 657 | -7% (inactive) | 97.6% | -35.3% (inactive) | 143% | 0.65 | -1.93 | 0.35 | 5.42% (inactive) | -0.42 (inactive) | -4.5e-05 (inactive) | – | inactive | 30.5% (inactive) | 17.1% (inactive) | 14.6% (inactive) | 3% (inactive) | 0.00528 (inactive)
Cc1cc(NS(=O)(=O)c2ccc(N)cc2)no1 | 614 | 2.1% (inactive) | – | -43.4% (inactive) | 117% | -1.02 | -0.449 | 1.11 | -5.24% (inactive) | -0.445 (inactive) | -2.3e-05 (inactive) | 0.00461 (inactive) | inactive | 1.6% (inactive) | 19.8% (inactive) | 31.9% (inactive) | – | –
